Experimental findings from PubChem BioAssay AID2551 (National Center for Advancing Translational Sciences (NCATS), 2010) are described below.

Several values for one entry are separate records, joined by “and”; a condition that tells them apart may be missing. Identical values can stand only once. The whole screen tested about 310,000 compounds, of which about 17,000 (5.5%) were called active. Not shown: some 11% with an inconclusive outcome. The sample as a whole holds a higher share of actives than the screen did. Unmarked numbers belong to inactive results. The call rests on the fitted dose curve; in most records, active means well fitted inhibition curve with a large enough effect; inconclusive means small, poorly fitted or top-dose-only effect, or effect the other way; inactive means no such curve, though single readings can be large or run the other way.
On the % scale 0 is the no-effect control and ±100 the full control effect; potency means the concentration at half of the fitted maximal effect.

Nuclear receptor ROR-gamma (Mus musculus), sequence (P51450 whole entry, looked up, the tested form may be a part): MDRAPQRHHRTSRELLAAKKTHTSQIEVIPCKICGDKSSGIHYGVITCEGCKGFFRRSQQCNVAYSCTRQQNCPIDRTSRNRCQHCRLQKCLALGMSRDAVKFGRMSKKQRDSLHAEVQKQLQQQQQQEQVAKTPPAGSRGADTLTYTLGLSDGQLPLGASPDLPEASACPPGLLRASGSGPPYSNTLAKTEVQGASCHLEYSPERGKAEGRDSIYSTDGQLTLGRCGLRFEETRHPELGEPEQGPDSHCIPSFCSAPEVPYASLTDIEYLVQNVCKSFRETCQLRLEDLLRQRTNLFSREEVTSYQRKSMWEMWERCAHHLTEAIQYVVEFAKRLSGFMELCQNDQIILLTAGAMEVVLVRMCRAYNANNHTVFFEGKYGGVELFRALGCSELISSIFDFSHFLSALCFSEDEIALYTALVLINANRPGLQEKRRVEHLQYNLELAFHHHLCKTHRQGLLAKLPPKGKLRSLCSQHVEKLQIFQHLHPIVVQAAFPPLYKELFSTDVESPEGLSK

The test addresses Nuclear receptor ROR-gamma (Mus musculus) (UniProt P51450). The test is described as follows: qHTS for inhibitors of ROR gamma transcriptional activity. Further: nearly all actives have a fitted effect of over 60% in size. Conditions: Drosophila S2 Gal4-RORgamma UAS-luciferase reporter, 20 h; series mostly up to 53.6 µM; activity change, negative = inhibition: at the top concentration. The gist of the method:
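Drosophila Schneider cells stably carrying a metallothionein-driven Gal4 DBD–ROR gamma fusion and a UAS-Photinus luciferase reporter were exposed to compound for 1 hr, then induced with copper sulfate (700 uM final) for 20 hr at ambient temperature before luminescence reading.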
In the case of `CCNC(=S)N1CCN(C(=O)c2ccco2)CC1`, the “activity change, negative = inhibition” value was 0.972%.

`CSc1cccc(NC(=O)CN2C(=O)COc3ccc(S(=O)(=O)N4CCOCC4)cc32)c1`: the “activity change, negative = inhibition” value is 8.6%.

As for `Cc1cc(C)nc(SC(C)C(=O)N/N=C/c2cccs2)n1` (centres undefined), the “activity change, negative = inhibition” value is 14.8%.

Take `CCC1=NN(C(=O)Cc2ccc([N+](=O)[O-])cc2)C(O)(c2ccc(Br)cc2)C1` (centres undefined): the Potency was 11.2 µM (active).

Regarding `CSc1ncccc1C(=O)NCc1ccccc1Cl`, the “activity change, negative = inhibition” value was -1.28%.

`C=CCNC(=S)N1CCc2[nH]c3ccccc3c2C1`: the “activity change, negative = inhibition” value is -8.55%.

Turning to `O=C(Cc1cccc2ccccc12)NNC(=O)Nc1ccc(Cl)cc1`, the “activity change, negative = inhibition” value was 18.9%.

Take `COc1ccc(S(=O)(=O)NNC(=O)Nc2ccc(C)cc2)c(OC)c1`: the “activity change, negative = inhibition” value is -9.69%.

On to `COCCNc1ccc(-c2n[nH]c(=O)c3ccccc23)cc1[N+](=O)[O-]`, for which the “activity change, negative = inhibition” value is -3.41%.

For the compound `Cc1ccnc(Nc2nc3ccccc3s2)n1`, the “activity change, negative = inhibition” value is -0.115%.

Turning to `CC1CCCCC1NC(=O)CCS(=O)(=O)c1ccc2c(c1)NC(=O)CO2` (centres undefined), the “activity change, negative = inhibition” value was -15.6%.

In the case of `CNC(=O)c1ccc2nc(NC(C)=O)sc2c1`, the “activity change, negative = inhibition” value is 9.09%.

On to `COc1cc(/C(=C/c2ccccc2)c2ccccc2)c2c(c1)oc1ccccc12`, for which the “activity change, negative = inhibition” value is 16.7%.

Regarding `COc1ccc(/C=C/C2=CC(C)(C)NC(=S)N2)c(OC)c1`, the Potency was 1.26 µM (active).

In the case of `CCCCN(CC)C(=O)C1CCCN(S(=O)(=O)c2cccc3nsnc23)C1` (centres undefined), the “activity change, negative = inhibition” value is 3.5%.

Regarding `COc1cccc(N2CC(C(=O)Nc3c(C)cccc3C)CC2=O)c1` (centres undefined), the “activity change, negative = inhibition” value was -10.1%.

On to `Cc1cccc(OCC(=O)Nc2ccc(C(=O)O)cc2NC(=O)COc2cccc(C)c2)c1`, for which the “activity change, negative = inhibition” value was -33.8%.

On to `COC(=O)c1sc(NC(=O)c2csc3c2CCCC3)nc1C`, for which the Potency is 35.5 µM (active).

On to `COc1ccc(Cc2nnc(NC(=O)c3ccc(OC)cc3OC)s2)cc1`, for which the “activity change, negative = inhibition” value is 19.7%.

For `COc1ccc(C(=O)Nc2ccccc2C(=O)N/N=C/c2ccccc2OC)cc1`, the Potency was 15.8 µM (active).

As to `NC(=O)Nc1ccccc1C(=O)NCCc1ccccc1`, the “activity change, negative = inhibition” value is 18.4%.

Take `O=C(Nc1ccccc1)Nc1nc2ccccc2s1`: the “activity change, negative = inhibition” value was -23.2%.

On to `CCC1=C/C(=C\c2ccc3c(c2)OCO3)C(=O)S1`, for which the “activity change, negative = inhibition” value is 24.2%.

For `CN(CC1CCCO1)S(=O)(=O)c1ccc(C(=O)Nc2ccc(F)cc2)cc1` (centres undefined), the “activity change, negative = inhibition” value is 17.2%.

For `Cc1cc(S(=O)(=O)NCc2ccccn2)c(Cl)cc1Cl`, the Potency is 7.08 µM (active).

For the compound `O=S(=O)(NC1CC2CCC1C2)c1ccc(Cl)cc1` (centres undefined), the activity change, negative = inhibition was 44% [at 1.91 µM].

For the compound `CN(C)c1ccc(/C=C/C(=O)c2ccc(O)cc2)cc1[N+](=O)[O-]`, the Potency was 1.41 µM (active).

In the case of `O=c1cc(Cl)c2ccccc2n1-c1ccccc1`, the “activity change, negative = inhibition” value is 2.4%.

With `Cc1ccc(-c2nc3ccccc3[nH]2)cc1NC(=O)c1sc2ccccc2c1Cl`, the “activity change, negative = inhibition” value was -7.38%.

Regarding `COc1cc(C(=O)NC2CCN(Cc3ccccc3)CC2)cc(Cl)c1OC(C)C`, the “activity change, negative = inhibition” value was -13.7%.

As to `C=CCn1c(-c2ccccc2OCC)n[nH]c1=S`, the Potency was 10 µM (active).

For the compound `COc1ccc(/C=C/C(=O)c2ccc(OC)cc2O)cc1`, the Potency was 8.91 µM (active) and 316 nM (active).

Consider `CCOC(=O)C1=C(c2ccccc2)NC(=O)NC1c1cc(OC)c(OC)cc1OC` (centres undefined), for which the “activity change, negative = inhibition” value was 2.42%.

`Cc1ccc(/C=N/NC(=S)NC2CCCCC2)o1`: the Potency was 0.251 µM (active).

Take `c1ccc(-n2nnnc2-c2cccnc2)cc1`: the “activity change, negative = inhibition” value was 3.95%.

Regarding `CC(C)CC(CCc1ccccc1)OS(N)(=O)=O` (centres undefined), the “activity change, negative = inhibition” value is 19.3%.

`O=C(NCc1ccncc1)NC12CC3CC(CC(C3)C1)C2`: the “activity change, negative = inhibition” value is -4.04%.

On to `Cn1c(=O)c2c(nc(NCCNC(=O)c3ccco3)n2Cc2ccccc2F)n(C)c1=O`, for which the “activity change, negative = inhibition” value was 16.6%.

With `O=C(Cc1cccs1)Nc1nnc(C2CC2)s1`, the “activity change, negative = inhibition” value was 17.9%.

Take `COc1ccc(C2c3[nH]c4ccccc4c3CCN2CCCn2cccn2)cc1C` (centres undefined): the “activity change, negative = inhibition” value is -4.28%.

Regarding `CC1CCN(C(=O)CCc2nnc3ccc(NCc4ccco4)nn23)CC1`, the “activity change, negative = inhibition” value is -1.81%.

Regarding `O=C(NCCCN1CCOCC1)c1cc(-c2ccc(Cl)cc2)on1`, the Potency is 11.2 µM (active).

On to `NNC(=O)c1ccc(Cl)cc1Cl`, for which the “activity change, negative = inhibition” value is -13.6%.

For the compound `Cc1ccc(SCCC(=O)NCc2ccccn2)cc1`, the Potency is 8.91 µM (active).

As for `CC1CC2=C(CC1/C=N/NC(N)=S)C(C)(C)CCC2` (centres undefined), the Potency is 1.41 µM (active).

For `C[n+]1cc(-c2ccccc2)oc1-c1ccccc1`, the “activity change, negative = inhibition” value was 10.1%.

As to `CCCCNC(=O)C1CCC(=O)N1CCc1ccccc1` (centres undefined), the “activity change, negative = inhibition” value is -0.936%.

On to `O=C(NCc1ccccc1)c1onc(CSc2nc3ccccc3[nH]2)c1C(=O)NCc1ccccc1`, for which the “activity change, negative = inhibition” value is 7.32%.

For `CS(=O)(=O)c1ccc2nc(NC(=O)c3ccc(Cl)nc3)sc2c1`, the “activity change, negative = inhibition” value was 0.945%.

Consider `COc1ccccc1N1CC(C(=O)Nc2nnc(SCC(=O)NCC3CCCO3)s2)CC1=O` (centres undefined), for which the “activity change, negative = inhibition” value was 2.4%.

With `C/C(=N\NC(=O)C(N)=O)c1ccc2c(c1)OCCO2`, the “activity change, negative = inhibition” value was 28.9%.

`Cc1cc(C(F)(F)F)n2ncc(-c3ccccc3)c2n1`: the activity change, negative = inhibition was -12.2% [at 0.365 µM].

Consider `COc1ccc(OC)c(CCNC(=O)CCn2ccc3cc(S(=O)(=O)N4CCCC4)ccc32)c1`, for which the “activity change, negative = inhibition” value was 15.1%.

Take `COc1ccc(Cl)cc1C(=O)NNC(=O)c1nc2nc(C)cc(C)n2n1`: the “activity change, negative = inhibition” value was -7.86%.
